Four compounds from ChEMBL document CHEMBL4513140, “CO-ADD screening of Lancaster University (UK) compounds” (2021) can be followed below.

Measured potencies and affinities stand elsewhere.

One assay has as its system Klebsiella pneumoniae. To be noted: Concentration 32 ug.mL-1; ASSAY_TEST Inhibition of Bacterial Growth; detection method Absorption (OD600); MEDIA CAMHB; plate type 384well; NBS; CORNING #3640; time 18 hr.
Take `CC(=O)c1cc(C(C)=O)cc(C(C)=O)c1`: the Inhibition (usually the change of the read-out against control, counted positive when it falls) amounted to 7.55%.
On the same count and under the same terms, with `c1ccc2nc3c4cccnc4c4ncccc4c3nc2c1` the figure was 2.4%; with `COC(=O)c1ccc(S)cc1`, -1.57%; with `CC(=NN)c1cc(/C(C)=N/N)cc(/C(C)=N/N)c1`, 4.02%.

The test system of a further assay is Candida albicans. To be noted: 32 ug/mL.
Take `CC(=O)c1cc(C(C)=O)cc(C(C)=O)c1`: the Inhibition came out at 2.92%.
Regarding `c1ccc2nc3c4cccnc4c4ncccc4c3nc2c1`, the Inhibition was 9.1%.
For `COC(=O)c1ccc(S)cc1`, the Inhibition came to 2.97%.
Take `CC(=NN)c1cc(/C(C)=N/N)cc(/C(C)=N/N)c1`: the Inhibition was 5.62%.

Another assay has as its system Cryptococcus neoformans. Conditions: Concentration 32 ug.mL-1; ASSAY_TEST Inhibition of Fungal Growth; detection method Resazurin; Absorption (OD600-OD570); plate type 384well; NBS; CORNING #3640. (The colour change of resazurin is a common sign of viable cells or microbes.)
Consider `CC(=O)c1cc(C(C)=O)cc(C(C)=O)c1`, for which the Inhibition is recorded as -57.45%.
On the same count and under the same terms, the figure for `c1ccc2nc3c4cccnc4c4ncccc4c3nc2c1` is -49.42%; for `COC(=O)c1ccc(S)cc1` it is -49.69%; for `CC(=NN)c1cc(/C(C)=N/N)cc(/C(C)=N/N)c1` it is -41.95%.
